Source: PubChem BioAssay (NCATS)
Records with an inconclusive call do not appear. Active and inactive are the calls of the source. Calls follow the shape of the dose curve; as a rule, active = well fitted activation curve with a large enough effect; inconclusive = small, poorly fitted or top-dose-only effect; inactive = no such curve, though single readings can be large or run the other way.

Target: Rap guanine nucleotide exchange factor 4 (Homo sapiens) (UniProt Q8WZA2)
Assay: Confirmatory qHTS for agonist of cAMP-regulated guanine nucleotide exchange factor 4 (EPAC2) (AID 1645884);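 also: nucleotide exchange releases bodipy-GDP from Rap1 and this lowers its fluorescence; nearly all actives have a fitted effect of over 65% in size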
Details: EPAC2 GEF activity, Rap1B-BODIPY-GDP fluorescence; series mostly up to 154 µM; activation: at the top concentration
% is scaled to controls: 0 for no effect and ±100 for the full control effect; potency is read from the fitted curve at half-maximal effect.

Chain of Rap guanine nucleotide exchange factor 4 (Homo sapiens) (Q8WZA2 whole entry, looked up): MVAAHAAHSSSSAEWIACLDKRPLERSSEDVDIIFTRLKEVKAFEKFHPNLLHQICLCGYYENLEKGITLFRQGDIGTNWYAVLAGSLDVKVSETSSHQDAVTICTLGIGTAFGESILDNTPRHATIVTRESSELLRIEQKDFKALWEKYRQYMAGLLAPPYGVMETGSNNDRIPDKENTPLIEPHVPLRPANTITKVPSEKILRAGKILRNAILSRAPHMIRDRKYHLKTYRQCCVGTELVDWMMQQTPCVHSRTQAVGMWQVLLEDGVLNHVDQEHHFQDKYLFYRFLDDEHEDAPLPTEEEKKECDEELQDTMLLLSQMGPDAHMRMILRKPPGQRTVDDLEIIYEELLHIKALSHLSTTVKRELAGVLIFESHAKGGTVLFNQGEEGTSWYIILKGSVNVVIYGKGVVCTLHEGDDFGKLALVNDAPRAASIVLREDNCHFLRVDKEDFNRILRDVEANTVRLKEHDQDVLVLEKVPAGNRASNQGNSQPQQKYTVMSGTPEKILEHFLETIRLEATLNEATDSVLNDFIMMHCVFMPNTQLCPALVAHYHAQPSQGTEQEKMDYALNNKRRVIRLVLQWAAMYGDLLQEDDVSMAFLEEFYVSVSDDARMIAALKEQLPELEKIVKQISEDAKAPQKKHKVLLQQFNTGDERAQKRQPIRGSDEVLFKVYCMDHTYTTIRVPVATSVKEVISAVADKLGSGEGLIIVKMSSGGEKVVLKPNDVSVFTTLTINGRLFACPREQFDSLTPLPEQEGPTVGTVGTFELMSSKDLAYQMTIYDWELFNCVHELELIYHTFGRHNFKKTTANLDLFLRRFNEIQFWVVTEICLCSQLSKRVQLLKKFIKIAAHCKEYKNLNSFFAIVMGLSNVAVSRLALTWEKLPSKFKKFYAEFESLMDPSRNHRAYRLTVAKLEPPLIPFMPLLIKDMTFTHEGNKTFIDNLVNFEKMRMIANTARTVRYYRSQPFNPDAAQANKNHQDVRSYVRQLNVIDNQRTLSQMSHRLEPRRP

activation, inactive:
Cc1[nH]c2ccccc2c1C(c1ccccc1)c1ccc(Cl)s1 (centres undefined) 0.517% [at 83.8 µM, percent relative to cAMP agonist control]
COc1ccc2oc(C)c(C(=O)c3ccccc3)c2c1 5.91% [at 17.1 µM, percent relative to cAMP agonist control]
COc1ccc(N=Cc2c(O)n(-c3cccc(C)n3)c(=O)c3ccccc23)c(OC)c1 -25.1% [at 17.1 µM, percent relative to cAMP agonist control]
O=C(Cn1c(=O)n(-c2ccccc2)c(=O)c2c3c(sc21)CCC3)c1ccc(Br)cc1 7.42% [at 83.8 µM, percent relative to cAMP agonist control]
COc1ccc(Cl)cc1NC(=O)CN(C)C(C)C(=O)NC(=O)NC1CCCCC1 (centres undefined) 28.7%
COc1ccccc1CNc1cc(C)nc2nc(-c3ccc(C)cc3)nn12 -7.93% [at 83.8 µM, percent relative to cAMP agonist control]
Cc1cccc(-n2c(N)c(-c3nc4ccccc4n3C)c3nc4ccccc4nc32)c1 17.4% [at 17.1 µM, percent relative to cAMP agonist control]
O=C(N/N=C/c1cc(Cl)cc([N+](=O)[O-])c1O)NC12CC3CC(CC(C3)C1)C2 -23.3%
O=C(OCCN1C(=O)c2cccc3c(N4CCOCC4)ccc(c23)C1=O)c1ccccc1Cl 17.6% [at 17.1 µM, percent relative to cAMP agonist control]
CCOC(=O)c1sc2nc3c(SCC(=O)O)cc(C(=O)c4cc(F)ccc4O)cn3c(=O)c2c1C -5.14%
COc1ccc(O)c(C(=O)c2cc(SCC(=O)O)c3nc4sc5c(c4c(=O)n3c2)CCCC5)c1 -25.2%
COc1ccc(CN(C)C(=O)CC(c2ccccc2)c2ccccc2)cc1 8.04%
COc1ccc(NC(=O)/C(C#N)=C\c2ccc(OCc3ccc(C(=O)O)cc3)c(OC)c2)cc1 21.6%
CCOc1ccccc1NC(=O)CSc1nccn1-c1cccc(C)c1 7.39% [at 83.8 µM, percent relative to cAMP agonist control]
CN1/C(=C/C=C(C#N)C#N)C(C)(C)c2ccccc21 -11.9% [at 17.1 µM, percent relative to cAMP agonist control]
COc1cc(/C=C(\C#N)c2nc3ccccc3o2)ccc1O 7.08% [at 17.1 µM, percent relative to cAMP agonist control]
CCN(CC)C(=O)c1ccc(/C=C/c2c[nH]c3ccccc23)[n+](C)c1 6.96% [at 17.1 µM, percent relative to cAMP agonist control]
O=C(O)c1cccc(-c2ccc(/C=c3/sc4nc5ccccc5n4c3=O)o2)c1 6.12%
COc1cc(C2CC(=O)Oc3cc(C)cc(C)c32)cc(OC)c1OC (centres undefined) 11.2%
COC(=O)c1c(SC)nc2ccccc2c1OCc1ccc(C)cc1C -11.1% [at 83.8 µM, percent relative to cAMP agonist control]
COc1ccccc1C(=O)NNC(=O)CCCN1C(=O)/C(=C/c2cccs2)SC1=S 1.7% [at 17.1 µM, percent relative to cAMP agonist control]
Cc1ccc(-c2csc3ncnc(Nc4ccc(C(=O)O)cc4)c23)cc1 28% [at 83.8 µM, percent relative to cAMP agonist control]
CN(Cc1cccs1)c1nc(-c2cccnc2)nc2ccccc12 12.1% [at 17.1 µM, percent relative to cAMP agonist control]
COc1ccc(N=Cc2sc(O)c3ccccc23)cc1 2.81% [at 17.1 µM, percent relative to cAMP agonist control]
Cc1cccc(-c2nc3nc(C)cc(NCc4ccccc4Cl)n3n2)c1 -16.7% [at 83.8 µM, percent relative to cAMP agonist control]
CCOC(=O)N1CCc2c(sc3c2c(=O)n(-c2ccc(F)cc2)c(=O)n3CC(=O)c2ccc(Cl)cc2)C1 -22% [at 83.8 µM, percent relative to cAMP agonist control]

Potency, active:
CCc1cccc(CC)c1N1C(=O)C2=C(SCCCS2)C1=O 112 µM
CCN(CC)c1ccc2cc(-c3nc(-c4ccccc4)no3)c(=O)oc2c1 31.6 µM
Cc1ccccc1-n1c(O)c(/C=C/C=Nc2ccccc2)c(=O)[nH]c1=O 112 µM
O=C(N=c1ccn(-c2nc3ccccc3nc2NS(=O)(=O)c2ccccc2)cc1)c1ccccc1Cl 89.1 µM
Cc1ccc(N2C(=O)c3cccc4c(N)ccc(c34)C2=O)c2cccnc12 112 µM
N#C/C(=C\c1ccc(N2CCOCC2)o1)c1nc2ccccc2[nH]1 112 µM
O=c1oc2cc(O)ccc2cc1-c1nc2c(s1)CCc1ccccc1-2 100 µM
O=C(N/N=C/c1cccnc1)c1cc(-c2ccccc2OCc2ccccc2)n[nH]1 89.1 µM
CC(C)n1cc(/C=C/c2cc[n+](C)cc2)c2ccccc21 112 µM
Cc1ccc2[nH]cc(/C=C/c3cc[n+](C)cc3)c2c1 112 µM
CCOc1cc(/C=C2\CCCc3c2nc2ccccc2c3C(=O)O)ccc1OC 112 µM
NC(=O)c1c(NC(=O)c2ccccc2)sc2c1CCN(Cc1ccccc1)C2 112 µM
CN(C)c1ccc(/C=C2\SC(=S)N(Nc3ncc(C(F)(F)F)cc3Cl)C2=O)cc1 112 µM
